Experimental data reported in PubChem BioAssay AID652128 (Broad Institute, 2013).
The other results are listed elsewhere or left out. Results filed as inconclusive are left out. The source made the active and inactive calls.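 How the source made its calls: active means fitted half-maximal concentration for signal loss at or below twice the highest dose tested, in every separate run (actives reach about 64 µM in these data); inconclusive means runs disagree, or flat partial signal loss, or poor fit; inactive means the rest.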

Experiment: DNA-binding compounds via dye displacement, dose response, artefact control for RAD52 inhibitor project, biochemical, fluorescence polarization, cherry-pick (AID 652128)
Conditions: Salmon sperm DNA/acridine orange FP displacement

Compound	outcome	AC50
COc1ccc(NC(=O)C2C3CCC(O3)C2C(=O)O)cc1OC (stereo unspecified)	inactive	–
CCN(CC(=O)Nc1ccc(NC(C)=O)cc1)C(=O)C1CC(=O)N(c2ccc3c(c2)OCCO3)C1 (stereo unspecified)	inactive	–
CN(C)CCNC(=O)c1ccc(Cl)c2cc3ccccc3nc12	–	13.1 µM (active)
Cc1ccc2c(c1)C1CN(C)CCC1N2S(=O)(=O)c1ccc(Oc2ccc([N+](=O)[O-])cc2)cc1 (stereo unspecified)	inactive	–
COc1cccc(CNc2nc(NCc3cccs3)nc3ccsc23)c1	inactive	–
COc1ccc(CC(N)c2csc(NC(=O)Nc3ccc(C(C)C)cc3)n2)cc1 (stereo unspecified)	inactive	–
Cc1cccc(NC(=S)NC23CN4CN(CN(C4)C2)C3)c1	inactive	–
C=Cn1cc[n+](CC(=O)c2ccc(OC)c(OC)c2)c1	inactive	–
COc1ccc2[nH]c3c(C)c4cc[n+](C)cc4c(C)c3c2c1	–	4.3 µM (active)
O=C(/C=C/c1cn(-c2ccccc2)nc1-c1ccc2c(c1)OCCO2)NCCCN1CCOCC1	inactive	–
CCN(CC)CCNC(=O)c1ccc(NC(=O)c2cc(-c3ccncc3)nc3ccccc23)cc1	inactive	–
CCN(CC)CCC(c1ccc2c(c1)OCO2)c1c(OC)cc(OC)c2c(-c3ccccc3)cc(=O)oc12 (stereo unspecified)	inactive	–
CC(=O)c1cccc(-c2cnc3c(NC=O)cc(-c4ccc(N5CCN(C)CC5)cc4)cn23)c1	inactive	–
COC1=C(N2CCOCC2)C(=O)c2ccccc2C1=O	inactive	–
NC(N)=Nc1nc(-c2ccccc2)c2cc(Cl)ccc2n1	inactive	–
NCCCNC(=S)NCCCN(Cc1ccc(Cl)cc1)c1ccc(Br)cn1	inactive	–
Cc1cc2oc3ccc(NCCC4CCCN4C)cc3c(=O)c2cc1C (stereo unspecified)	inactive	–
CCn1cc(CN2CCC(C(=O)Nc3cccc(-c4cccc(Cl)c4)c3)CC2)cn1	inactive	–
Cc1c(CCOC(=O)CC23CC4CC(CC(C)(C4)C2)C3)sc[n+]1Cc1ccc([N+](=O)[O-])cc1	inactive	–
CCCCCCCCCCOC(=O)Cn1c(COc2ccc(C)cc2)[n+](C)c2ccccc21	inactive	–
CCN(CC)CCN(C(=O)c1ccc2c(c1)CCCC2)c1nc2c(OC)cccc2s1	inactive	–
CC(=O)Nc1ccc(CNc2nc(NCCN(C)C)nc3cc(-c4ccccc4)sc23)cc1	inactive	–
CCN1CCN(CCNC(=O)c2ccc(/C=C3/Sc4ccccc4N(Cc4cccc(C)c4)C3=O)cc2)CC1	inactive	–
CCOCCCNC(=S)Nc1ccc2nc(N3CCN(CC)CC3)cc(C)c2c1	inactive	–
CN(C)CCNC(=O)c1cccc(-c2cnc3c(NC=O)cc(-c4cccc(C(F)(F)F)c4)cn23)c1	inactive	–
CN(C)CCN1CCN(c2cc(-c3cccc(Cl)c3)nc3ccnn23)CC1	inactive	–
